In PubChem BioAssay (EPA / NIEHS):
Records with an inconclusive call do not appear. Calls of active or inactive are those of the source. The calls were made as follows: active = hit-call score of the fitted dose curve at least 0.9, where 1 is the maximum; inconclusive = response in the unintended direction; inactive = score below 0.9.

Assay: ATG_XTT_Cytotoxicity: Cytotoxicity Assessment in the Attagene TRANS-FACTORIAL HepG2 Assay (AID 2283584);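 as to AC50: cells exposed to compound for 24 h before reading; active means loss of viability signal versus DMSO baseline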
Procedure: ATG_XTT_Cytotoxicity is a cell-based, single-readout assay that uses HepG2, a human liver cell line, with measurements taken at 24 hours after chemical dosing in a 24-well plate.ATG_XTT_Cytotoxicity is one of one assay component(s) measured or calculated from the ATG_XTT_Cytotoxicity assay. It is designed to make measurements of cell number, a form of viability reporter, as detected with […] signals by XTT cytotoxicity assay technology.Data from the assay component ATG_XTT_Cytotoxicity was analyzed into 1 assay endpoint. This assay endpoint, ATG_XTT_Cytotoxicity, was analyzed in the positive analysis fitting direction relative to DMSO as the negative control and baseline of activity. Using a type of viability reporter, loss-of-signal activity can be used to understand changes in the viability. Furthermore, this assay endpoint can be referred to as a primary readout, because the performed assay has only produced 1 assay endpoint. To generalize the intended target to other relatable targets, this assay endpoint is annotated to the cell cycle intended target family, where the subfamily is cytotoxicity.
Human liver HepG2 cells are transiently transfected with multiple reporter transcription units (MRTUs) in 6-well plates using FuGene 6 reagent (Roche; 3 ml FuGene/1 mg DNA). The MRTU constructs are regulated by a cis-regulating element (promoter). […] A major difference between the CIS and TRANS system is that in CIS activities of endogenous TFs are measured, whereas the TRANS assay evaluates changes in activities of exogenous, chimeric NR-Gal4 proteins. […] At the end of 24 hour incubation, total RNA was isolated using TriZol reagent (Invitrogen). The isolated RNA is then reverse-transcribed using oligo(dT) primer and Mo-MLV reverse transcriptase (Invitrogen) with DNAse I (Ambion) treatment for 30 min. The one-tenth of the produced cDNA was amplified by PCR using Taq DNA polymerase (Invitrogen) and two reporter sequence-specific primers. The PCR products were fluorescently labeled by primer extension with 6-arboxyfluorescein (6-FAM) 5'-labeled reporter sequence-specific primer (2 min at 95 C, 20 s at 68 C and 10 min at 72 C) and these products were digested with 5U of HpaI (New England Biolabs) for 2h at 37 C. The fragments were purified using Qiaquick PCR columns (Qiagen), analyzed on an ABI 3130xL genetic analyzer (Applied Biosystems) with peak positions identified by using a set of X-rhodamine (ROX)-labeled MapMarker1000 molecular weight standards (BioVentures). The raw capillary electrophoresis data was processed using Attagraph software (Attagene).

| Structure (SMILES) | outcome | AC50 |
| --- | --- | --- |
| O=C1CCCCCCCCCCCCCCCO1 | inactive | – |
| Cc1cc(C)c(C)c(C)c1 | inactive | – |
| C1=CCCC1 | inactive | – |
| FC(F)(F)C(=NOCC1OCCO1)c1ccc(Cl)cc1 | inactive | – |
| CC(=O)Oc1ccc(C(C)=O)cc1 | inactive | – |
| O=CN1CCCCC1 | inactive | – |
| CCCCCCCCCCCCCCCC[n+]1ccccc1 | – | 26.6 µM (active) |
| O=c1cc[nH]c(=S)[nH]1 | inactive | – |
| CCCCCC(C)O (stereo not given) | inactive | – |
| c1c[nH]cn1 | inactive | – |
| O=c1cc(-c2ccccc2)oc2ccccc12 | inactive | – |
| CC(C)(C)c1n[nH]c(=O)n(N)c1=O | inactive | – |
| CC(C)(C)C1CCCCC1=O (stereo not given) | inactive | – |
| Cc1cc(C)c(C)c(O)c1 | inactive | – |
| O=[N+]([O-])C1(Br)COCOC1 | inactive | – |
| CCOC(=O)NNc1nncc2ccccc12 | inactive | – |
| O=C1C=CC(=O)O1 | inactive | – |
| NC(=O)C1CO1 (stereo not given) | inactive | – |
| O=C(O)CC(C(=O)O)C(CC(=O)O)C(=O)O (stereo not given) | inactive | – |
| CCCCC/C=C\CCC=O | inactive | – |

| Structure (SMILES) | outcome | AC50 |
| --- | --- | --- |
| O=C1CCCCCCCCCCC(=O)OCCO1 | inactive | – |
| CCCCCCCCC(=O)OCC | inactive | – |
| CC(C)c1ccc(C=O)cc1 | inactive | – |
| O=C(O)c1ccccc1Nc1cccc(C(F)(F)F)c1 | inactive | – |
| CCOC(=O)N1CCC(=C2c3ccc(Cl)cc3CCc3cccnc32)CC1 | – | 47.5 µM (active) |
| CC(=O)OCc1ccco1 | inactive | – |
| CCCC(C)CCC(C)=O (stereo not given) | inactive | – |
| O=C(Nc1cccc(C(F)(F)F)c1)c1cc(Br)cc(Br)c1O | inactive | – |
| Cn1c([N+](=O)[O-])cnc1COC(N)=O | inactive | – |
| CCC(Cc1ccccc1)(C(=O)c1ccc(N2CCOCC2)cc1)N(C)C (stereo not given) | inactive | – |
| O=S(=O)(O)c1ccccc1C=Cc1ccc(-c2ccc(C=Cc3ccccc3S(=O)(=O)O)cc2)cc1 | inactive | – |
| NC(=O)OCC(COC(N)=O)c1ccccc1 | inactive | – |
| C=CC(C)(CCC=C(C)C)OC(=O)CC(C)C (stereo not given) | inactive | – |
| CCCC(=O)OCc1ccccc1 | inactive | – |
| Nc1cccc(C(F)(F)F)c1 | inactive | – |
| OCCCS | inactive | – |
| COCCCOCCCOC | inactive | – |
| CCCCCc1ccc(Cl)cc1 | inactive | – |
| NCCCN1CCN(CCCN)CC1 | inactive | – |
| Cc1ccc(OC(=O)CC(C)C)cc1 | inactive | – |
